Vif-A3F inh: Vif-A3F binding inhibition; HeLa A3F-eYFP + Vif (tagged APOBEC3F with the HIV-1 protein that degrades it), YFP fluorescence increase; Potency, µM (highest dose often 46.1 µM), inactives show at the top dose activity, negative = active; 390,000 compounds, 0.2% hits; AID 602313; further: potency means the concentration at half of the fitted maximal effect; % of control where 0% means no effect; nearly all actives have a fitted effect of over 65% in size
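Fluorescence increase (Ex 488/Em 500-530) after overnight compound treatment at 37 deg C flags inhibition of Vif-driven A3F-eYFP loss in stable HeLa A3F-eYFP/Vif cells seeded overnight beforehand.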
Vif-A3G inh: inhibitors of Vif-APOBEC3G interaction. Q9HC16. Potency, µM (series often up to 46.1 µM), without a hit: at the highest dose activity, negative = active, actives largely listed as inhibitors. 410,000 compounds, 0.076% hits. HeLa A3G-eYFP + Vif (tagged APOBEC3G with the HIV-1 protein that degrades it), YFP fluorescence, overnight. AID 602310; further: potency means the concentration at half of the fitted maximal effect; on the % scale 0 is the no-effect control and ±100 the full control effect; nearly all actives have a fitted effect of over 60% in size
Target sequence (Q9HC16 whole entry, looked up): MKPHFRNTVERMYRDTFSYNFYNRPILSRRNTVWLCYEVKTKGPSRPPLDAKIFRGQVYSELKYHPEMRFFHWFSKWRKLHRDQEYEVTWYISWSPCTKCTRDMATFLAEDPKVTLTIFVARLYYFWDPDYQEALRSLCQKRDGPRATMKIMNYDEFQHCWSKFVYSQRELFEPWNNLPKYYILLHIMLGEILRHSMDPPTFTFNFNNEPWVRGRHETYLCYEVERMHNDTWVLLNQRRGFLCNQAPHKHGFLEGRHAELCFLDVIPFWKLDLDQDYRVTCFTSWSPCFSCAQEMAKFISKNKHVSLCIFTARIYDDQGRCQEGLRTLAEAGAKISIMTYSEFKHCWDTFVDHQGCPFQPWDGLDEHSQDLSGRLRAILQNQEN
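Read-out is eYFP fluorescence (Ex 488/Em 500-530) from Vif-expressing HeLa A3G-eYFP cells; more signal means A3G escaped Vif-mediated degradation. Cells plated overnight, compound pinned in, incubated overnight at 37 deg C.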
ASM inhibitor: blocks human secretory acid sphingomyelinase; P17405; placental ASM, HMU-PC fluorogenic substrate, 60 min; Potency, µM (titrated, usually from 57.5 µM), for the others: at the top dose activity change, negative = inhibition, hits mostly inhibitors; 340,000 compounds, 0.006% hits; further: potency means the concentration at half of the fitted maximal effect
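Fluorescence read-out (Ex 386 nm, Em 447 nm) after stopping the reaction at pH 10. Enzyme: ASM from human placenta; substrate HMU-PC0, 9 uM final; 60 min, 37 °C. Compound preincubation 10 min, ambient temperature.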
Akt phos inh: inhibitors of Akt phosphorylation. activity change, % for hits at 50 µM. 360,000 compounds, 0.32% hits. Neuro2A IGF-stimulated pAkt S473 HTRF, 20 min; stronger effect = lower value. AID 651550; in the data active means activity change below about -80%; inconclusive means mostly about -51% to -80%; further: on the % scale 0 is the no-effect control and ±100 the full control effect
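Neuro2A cells (4,500/well, DMEM with 0.5% FBS) were treated with compound at a single 50 µM final concentration, stimulated with 6 nM IGF for 20 min at 37 °C, and lysed. Phospho-Akt Ser473 was read by HTRF as 665/615 ratio ×10^4.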
PTAP TSG101 blk: blocks PTAP/TSG101 interaction to inhibit HIV-1 budding. 340,000 tested, under 10 active. Fluorescence polarization, FITC-PTAP peptide / Tsg101 binding. Potency, µM (doses to about 115 µM), for inactives: at the top dose activity change, negative = inhibition, actives largely listed as inhibitors. AID 493005; active means well fitted inhibition curve with a large enough effect in the main read-out, with a control signal flat, not every such curve was filed as active; inconclusive means small, poorly fitted or top-dose-only effect, or effect the other way, or a change in a side signal; inactive means no such curve, though single readings can be large or run the other way; further: potency means the concentration at half of the fitted maximal effect; % of control where 0% means no effect
Target sequence (Q99816 whole entry, looked up): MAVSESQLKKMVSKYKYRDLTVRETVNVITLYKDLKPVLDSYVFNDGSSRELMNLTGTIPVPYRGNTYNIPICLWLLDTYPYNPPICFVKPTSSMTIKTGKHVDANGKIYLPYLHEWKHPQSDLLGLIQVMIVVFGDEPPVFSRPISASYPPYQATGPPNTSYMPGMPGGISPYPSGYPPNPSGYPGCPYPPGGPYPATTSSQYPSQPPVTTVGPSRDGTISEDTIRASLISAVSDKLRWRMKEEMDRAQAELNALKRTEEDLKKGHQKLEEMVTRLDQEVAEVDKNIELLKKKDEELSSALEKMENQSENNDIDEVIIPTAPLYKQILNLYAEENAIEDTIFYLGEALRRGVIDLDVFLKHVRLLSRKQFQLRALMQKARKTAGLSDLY
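FP read-out: FITC-PTAP peptide, 50 nM final, binding Tsg101 binding domain, 10 uM final; 20 min, r.t.; 10 mM HEPES pH 7.5, 0.15 M NaCl, 0.01% Tween 20, 3 mM EDTA, 0.1 mM TCEP.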
12-LOX inh: ALOX12 (human) lipoxygenase inhibition | purified 12hLO, xylenol orange hydroperoxide absorbance | Potency, µM (top dose mostly 108 µM), without a hit: at the highest dose activity change, negative = inhibition, hits mostly inhibitors | 580,000 compounds, 1.1% hits; further: potency means the concentration at half of the fitted maximal effect; on the % scale 0 is the no-effect control and ±100 the full control effect
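Purified human 12hLO (150 nM final) in 25 mM Hepes, 0.01% Triton X-100, pH 7.0 was preincubated 15 min at room temperature with compound. Then 40 uM arachidonic acid was added, 30 min. Hydroperoxide was read by Fe-XO absorbance ratio 573/405 nm.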
* = called active by the depositor; i = inactive; ? = inconclusive; · = no result shown; ! = not active in a repeat; [ ] = remark or other dose. Most compounds without a hit are left out; they make up all but 1.4% or so of the library. Unless noted, the call rests on the fitted dose curve; in most records, active means well fitted curve in the direction sought with a large enough effect; inconclusive means small, poorly fitted or top-dose-only effect, or another doubt; inactive means no such curve, though single readings can be large; an effect the other way counts as inactive or inconclusive.

SMILES	Vif-A3F inh	Vif-A3G inh	ASM inhibitor	Akt phos inh	PTAP TSG101 blk	12-LOX inh
CC(=O)N(\C=C/C=C/C=C1\Sc2ccccc2C1=O)c1ccccc1	?	?	-11%	i	-9%	16µM*
O=C(NC1CC1)c1cc(-c2ccccc2F)cc2c1OCCN2Cc1cccnc1	·	·	·	·	·	-1%[176 µM]
O=C(/C=C/c1ccc(-c2cccc(Cl)c2)o1)c1cc(Cl)ccc1Cl	·	·	·	·	·	18µM*
CCn1c(SCC(=O)N2c3ccccc3Sc3ccccc32)nnc1-c1ccco1	-5%	-7%	-4%	i	-6%	?
CONC(=O)COc1ccc(C)cc1C	·	·	·	·	·	-26%
Cc1ccc(N2C(=O)CS(=O)C(c3ccccc3)C2=O)cc1C (stereo unspecified)	?	0%	-1%	i	-1%	22µM*
CCCCCn1c(NCCCOC)nc2c1c(=O)[nH]c(=O)n2C	·	·	·	·	·	26%
CCOc1cc2ccccc2cc1C(=O)N1CCN(CC(=O)Nc2ccccc2Cl)CC1	·	·	·	·	·	-16%
CCC(=O)Nc1nc(CC(=O)Nc2ccccc2OC)cs1	2%	0%	3%	i	-3%	9%
Cc1cc2oc(=O)cc(CN3CCCC3)c2cc1Cl	·	-2%	·	i	·	6.3µM*
Cc1ccc(CNC(=O)c2ccc(CSCc3ccc(C)cc3)o2)cc1	-3%	0%	·	·	·	11µM*!
Clc1cccc(CNCCN2CCCC2)c1	·	·	·	·	·	2%
N#Cc1nc(/C=C/c2cccs2)oc1NC1CC1	·	·	·	·	·	25µM*
Cc1cccc(NC(=S)NCCc2c[nH]c3ccccc23)c1	-1%	0%	2%	i	1%	40µM*
CC(C)(C)c1ccc(C(=O)NNC(=S)NC(=O)c2cccnc2)cc1	-3%	4%	-5%	i	-10%	?
COc1ccc(CNC(=O)Nc2ccc(Br)c(C)c2)cn1	·	·	·	·	·	6%
Cc1c(C#N)c(O)[nH]c(=O)c1N=Nc1ccc(S(N)(=O)=O)cc1	-1%	2%	?	i	-5%	40µM*
C/C(=N\Nc1cccc(Cl)c1)c1ccncc1	-7%	-26%	-4%	i	1%	18µM*
CCCc1cc(=O)c2c(O)cccc2o1	0%	-6%	6%	i	-3%	11%
CC(NC(=O)c1ccc(Br)cc1)c1ccccc1 (stereo unspecified)	1%	0%	1%	i	0%	10%
Cc1cn([C@H]2C[C@H](O)[C@@H](CNS(=O)(=O)N3CCCC3)O2)c(=O)[nH]c1=O	1%	1%	·	i	·	7.9µM*
Clc1ccc2oc(-c3ccccc3)cc(=NCCCN3CCOCC3)c2c1	-8%	-4%	-1%	i	-1%	14µM*
Cc1cc(Br)ccc1NC(=O)CN(C)Cc1nc2ccccc2o1	·	·	·	·	·	6%
O=C(COc1ccc(Cl)c(Cl)c1)Nc1ccc2[nH]ncc2c1	·	·	·	·	·	-41%
Cc1ccc(NC(=S)NCCSc2ccc(Cl)cc2)cc1	0%	2%	-4%	i	2%	40µM*
SMILES	Vif-A3F inh	Vif-A3G inh	ASM inhibitor	Akt phos inh	PTAP TSG101 blk	12-LOX inh
CCNc1nc(N2CCOCC2)nc(N(c2ccccc2)c2ccccc2)n1	0%	1%	3%	-110%*	-12%	29%
Cc1ccc2nc(CSc3nc(C)nc4ccccc34)cn2c1	·	·	·	·	·	-5%
O=C(c1cnccn1)N1CC(=O)N2[C@@H](CO)[C@H](c3ccc(Br)cc3)[C@@H]2C1	·	·	·	·	·	10µM*
CN1/C(=C/C(=S)NC(=O)C2(C)CC2(Cl)Cl)C(C)(C)c2ccccc21 (stereo unspecified)	?	1%	-8%	i	-3%	22µM*
CCOc1ccc(C(=O)Nc2scc(-c3ccc(F)cc3)c2C(=O)OC)cc1	·	·	·	·	·	16%
S=C(NCCC(c1ccccc1)c1ccccc1)Nc1ccccc1	·	·	·	·	·	35µM*
COc1ccccc1Oc1c(C)oc2c(CN3CCN(CCO)CC3)c(O)ccc2c1=O	·	-3%	77%	i	2%	13%
Clc1ccccc1-c1noc(-c2cccc(Br)c2)n1	·	·	·	·	·	5%
Oc1c(CN2CCCC(C(F)(F)F)C2)cc(Cl)c2ccccc12 (stereo unspecified)	-28%	-1%	17%	i	6%	16µM*
CCCc1noc(-c2ccn3c(CNC(=O)c4ccc(F)c(Cl)c4)nnc3c2)n1	·	·	·	·	·	50µM*
Cc1cc(C(F)(F)F)n2nc(C(=O)O)c(Cl)c2n1	-10%	1%	2%	i	-7%	45µM*
COc1ccccc1NC(=O)Cc1nc(CCl)cs1	-3%	-3%	3%	i	-4%	40µM*
Cc1ccccc1NC(=S)NCCC(c1ccccc1)c1ccccc1	?	0%	-1%	i	-2%	32µM*
O=S(=O)(O)c1cc(O)ccc1O	7%	-2%	1%	i	-1%	4%
CCCn1nc([N+](=O)[O-])c(C(C#N)c2nc3ccccc3o2)c(Cl)c1=O (stereo unspecified)	5%	-10%	2%	i	-4%	40µM*
CN1CCCN(C2C3CC4CC(C3)CC2C4)CC1 (stereo unspecified)	1%	-3%	-1%	-121%*	-1%	?
CC(O)c1cc2n(n1)CCN(C(=O)CCc1nc3ccc(F)cc3[nH]1)C2 (stereo unspecified)	·	·	·	·	·	20%
O=C(CC1C(=O)NCCN1C(=O)c1ccc(Cl)cc1)Nc1ccc(F)cc1 (stereo unspecified)	3%	0%	1%	i	0%	?
CCOc1ccccc1Oc1coc2cc(OC(=O)c3ccccc3F)ccc2c1=O	·	·	·	·	·	-2%
Oc1sc(C=Nc2ccccc2)c2ccccc12	25µM*	11µM*	-22%	i	?	?
COc1ccc(/C=C(\C#N)c2nc3ccc(C)cc3[nH]2)cc1OC	·	·	·	·	·	5%
Cc1ccc(S(=O)(=O)N(C)C)cc1NC(=O)c1nn(-c2ccccc2)c(=O)c2ccccc12	·	·	·	·	·	24%
COc1ccc(Cc2n[nH]c(=S)n2CC(C)C)cc1	·	·	·	·	·	14µM*
COc1ccccc1Nc1cc2cc(Br)ccc2c(=O)[nH]1	?	?	20%	i	-2%	8.9µM*

Bioassay records (PubChem BioAssay)
